# PubChem BioAssay (Tox21)
# Values without a mark were called inactive. Where a call stands in place of a potency, no number is given. The source made the active and inactive calls. The call rests on the fitted dose curve; in most records, active means well fitted activation curve with a large enough effect in the repeat runs; inconclusive means weak or mixed curves; inactive means flat fitted curve, though single readings scatter.
# Test: A CellTox Green Cytotoxicity Assay to monitor cytotoxicity in HEK293 cells - 0 hour (AID 1224869); further: nearly all actives have a fitted effect of over 50% in size
# Settings: CellTox Green fluorescence; series mostly up to 76.8 µM
# Description: National Center for Advancing Translational Sciences [NCATS]
# NIH Chemical Genomics Center [NCGC]
# U.S. Environmental Protection Agency [EPA]
# National Institutes of Environmental Health Sciences [NIEHS]
# National Toxicology Program [NTP]
# Cell-based models are critical for drug discovery. Determining the natural cytotoxic effects resulting from test compounds is an essential research activity. A CellTox Green Cytotoxicity Assay to monitor cytotoxicity in real time of continues cell culture during 40 hours of the compound treatment was used to screen Tox21 10K library compounds in Hek293 cells. CellTox Green Cytotoxicity Assay is a nonlytic, homogeneous, biofluorescent method to measure cytotoxicity in cell culture after experimental manipulation. The assay system uses a proprietary asymmetric cyanine dye that is excluded from viable cells but preferentially stains the dead cell's DNA. […] Viable cells produce no appreciable increases in fluorescence. Therefore, the fluorescence signal produced by the binding interaction with dead cell DNA is proportional to cytotoxicity.
# The mixture of Hek293 cell suspension and reagents were dispensed at 600cells/6 ul/well in 1536-well tissue culture treated black solid bottom plates using a Multidrop dispenser. After the assay plates were incubated at a 37 C/5% CO2 incubator for 5 hours, 23 nL of compounds dissolved in DMSO, positive and negative controls was transferred to the assay plate by a pintool work station. The plates were incubated at 37 C for 40 hours. The fluorescence intensity were measured at 0h, 8h, 16h, 24h, 32h and 40h time points using ViewLux plate reader during compound treatment.
Structure (SMILES),Potency,cytotoxicity
Nc1c2ccccc2nc2ccccc12,inactive,–
Cc1cccc2c1cc1ccc3cccc4ccc2c1c34,inactive,–
Oc1ccc(N=Nc2ccccc2)cc1,inactive,–
CCCCCOC(=O)CCCC,inactive,–
CCCCCCC[N+](CC)(CC)CCCCc1ccc(Cl)cc1,inactive,–
CCCCN(CCCC)C(=O)N(CCCC)CCCC,inactive,–
NNC(=O)c1cccc(C(=O)NN)c1,inactive,–
COC(=O)C1=C(C)NC(C)=C(C(=O)OCCc2ccc(N3CCN(C(c4ccccc4)c4ccccc4)CC3)cc2)C1c1cccc([N+](=O)[O-])c1 (stereo not given),inactive,–
C[n+]1cc2c3c(ccc2c2ccc4cc5c(cc4c21)OCO5)OCO3,–,-9.5% [at 15.8 µM]
Clc1ccccc1C(c1ccccc1)(c1ccccc1)n1ccnc1,inactive,–
CCCCCCCCCCCCCCCCCC[N+](C)(C)Cc1ccccc1,inactive,–
CNCc1cc(F)ccc1Oc1ccc(Cl)c(Cl)c1,inactive,–
N=C1C=CC(=C(c2ccc(N)cc2)c2ccc(N)cc2)C=C1,inactive,–
CC(=O)N1CCN(c2ccc(OC[C@H]3CO[C@](Cn4ccnc4)(c4ccc(Cl)cc4Cl)O3)cc2)CC1,inactive,–
CSc1ccc(/C=C2/C(C)=C(CC(=O)O)c3cc(F)ccc32)cc1,inactive,–
O=C(O)c1cc(O)c2c(c1)C(=O)c1cccc(O)c1C2=O,inactive,–
Cc1[nH]nc2c1N=C(c1ccccc1Cl)c1cc([N+](=O)[O-])ccc1N2,inactive,–
CN(C)[C@@H]1C(=O)C(C(N)=O)=C(O)[C@@]2(O)C(=O)C3=C(O)c4c(O)cccc4C[C@H]3C[C@@H]12,inactive,–
O=[N+]([O-])c1ccccc1Nc1ccccc1,inactive,–
CC[C@@]1(O)C(=O)OCc2c1cc1n(c2=O)Cc2c-1nc1ccccc1c2/C=N/OC(C)(C)C,inactive,–

Structure (SMILES),Potency,cytotoxicity
Cc1cccc(S(=O)(=O)O)c1C,inactive,–
CCCCCCCCOc1ccccc1C(=O)Nc1ccc(C(=O)OCC[N+](C)(CC)CC)cc1,inactive,–
Cc1cc(C2CCCCC2)n(O)c(=O)c1,inactive,–
CCC(N)(CO)CO,inactive,–
CCN(C(=O)c1cc(C)cc(OC[C@H](C)Nc2ccncc2)c1)C(C)C,inactive,–
O=c1[nH]cnc2nc[nH]c12,inactive,–
NC(=O)N1C(=O)C(C(=O)c2cc(Cl)cs2)c2cc(F)c(Cl)cc21 (stereo not given),inactive,–
CC(=O)S[C@@H]1CC2=CC(=O)CC[C@]2(C)[C@H]2CC[C@@]3(C)[C@@H](CC[C@@]34CCC(=O)O4)[C@H]12,inactive,–
CCC(CN)=C(c1ccccc1)c1ccccc1,inactive,–
Nc1cc(C(F)(F)F)ccc1S,inactive,–
CCCCCCCCCCC=O,inactive,–
CCCCCOc1ccccc1/C(=C\SC)n1ccnc1,inactive,–
CC(C)(C)CC(C)(C)c1ccc(O)c(Cc2ccc(Cl)cc2Cl)c1,inactive,–
CCc1oc2ccccc2c1C(=O)c1cc(Br)c(O)c(Br)c1,inactive,–
O=c1[nH]sc2cc(Cl)ccc12,inactive,–
C[n+]1ccn(Cc2ccccc2)c1,inactive,–
CCOC(=O)/C=C(C)/C=C/C=C(C)/C=C/c1c(C)cc(OC)c(C)c1C,inactive,–
CN(C)c1ccc(SC#N)cc1,inactive,–
O=C1C=CC(=O)N1,inactive,–
CCCCCCCC[P+](CCCCCCCC)(CCCCCCCC)CCCCCCCC,inactive,–
